Results published in paper PMC5540273 (PLoS ONE, 2017).

Columns and labels:
Details in all cases: concentration: 1 μM, replicates: in singlicate; n = 1
[1] = test system: RPS6KA4(Kin.Dom.1-N-terminal)
[2] = test system: RPS6KA4(Kin.Dom.2-C-terminal)
[3] = test system: RPS6KA5(Kin.Dom.1-N-terminal)
[4] = test system: RPS6KA5(Kin.Dom.2-C-terminal)
[5] = test system: T1, RSK1(Kin.Dom.1-N-terminal)
T1 construct: gene RPS6KA1

[6] = test system: T2, RSK1(Kin.Dom.2-C-terminal)
T2 construct: gene RPS6KA1

[7] = test system: T3, RSK2(Kin.Dom.1-N-terminal)
T3 construct: gene RPS6KA3

[8] = test system: T4, RSK2(Kin.Dom.2-C-terminal)
T4 construct: gene RPS6KA3

[9] = test system: T5, RSK3(Kin.Dom.1-N-terminal)
T5 construct: gene RPS6KA2

[10] = test system: T6, RSK3(Kin.Dom.2-C-terminal)
T6 construct: gene RPS6KA2

[11] = test system: T7, RSK4(Kin.Dom.1-N-terminal)
T7 construct: gene RPS6KA6

[12] = test system: T8, RSK4(Kin.Dom.2-C-terminal)
T8 construct: gene RPS6KA6

[13] = test system: S6K1
[14] = test system: SBK1
[15] = test system: SGK2
[16] = test system: SGK3
[17] = test system: SGK
[18] = test system: SIK2
[19] = test system: SIK
[20] = test system: SLK
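Further: KINOMEscan kinase panel screen.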

Structure (SMILES) | %Inh [1] [%] | %Inh [2] [%] | %Inh [3] [%] | %Inh [4] [%] | %Inh [5] [%] | %Inh [6] [%] | %Inh [7] [%] | %Inh [8] [%] | %Inh [9] [%] | %Inh [10] [%] | %Inh [11] [%] | %Inh [12] [%] | %Inh [13] [%] | %Inh [14] [%] | %Inh [15] [%] | %Inh [16] [%] | %Inh [17] [%] | %Inh [18] [%] | %Inh [19] [%] | %Inh [20] [%]
COc1ccc(Nc2nccc(N3CCC(NC(=O)Nc4cccc(OC)c4)C3)n2)cc1 (centres unmarked) [GSK1379742] | 15 | 0 | 10 | 0 | 0 | 0 | 15 | 1 | 0 | 0 | 0 | 24 | 0 | 0 | 0 | 0 | 3 | 0 | 0 | 17
COc1cc(Nc2nccc(-c3c(-c4cccc(NC(=O)c5c(F)cccc5F)c4)nn4ccccc34)n2)cc(OC)c1OC [GSK323521] | 25 | 0 | 27 | 0 | 5 | 14 | 32 | 47 | 25 | 9 | 0 | 23 | 7 | 17 | 26 | 7 | 22 | 0 | 30 | 25
COc1cccc(C(=O)Nc2cccc(Oc3ccc4nc(NC(=O)C5CC5)cn4n3)c2)c1 | 40 | 10 | 0 | 19 | 0 | 12 | 9 | 0 | 5 | 1 | 0 | 0 | 0 | 0 | 0 | 23 | 0 | 27 | 63 | 49
Cc1ccc(S(=O)(=O)Nc2ccc(Nc3nccc(Nc4cccc5[nH]ncc45)n3)cc2)cc1 [GSK581271] | 0 | 0 | 0 | 0 | 1 | 14 | 15 | 0 | 5 | 0 | 0 | 0 | 14 | 26 | 9 | 0 | 0 | 67 | 36 | 0
CN1CCN(Cc2cccc(-c3ccc4c(Nc5ccc(Oc6ccccc6)cc5)ccnc4c3)c2)CC1 [GW578342] | 0 | 0 | 0 | 21 | 26 | 99.1 | 0 | 15 | 0 | 7 | 0 | 0 | 0 | 11 | 0 | 1 | 7 | 1 | 0 | 0
Clc1ccc(-c2nn3ncccc3c2-c2ccnc(Nc3ccc4c(c3)OCCO4)n2)cc1 [GW829116] | 4 | 0 | 0 | 8 | 18 | 32 | 23 | 0 | 0 | 0 | 0 | 88 | 9 | 0 | 0 | 0 | 35 | 30 | 1 | 87
C[C@@H]1CC[C@@H](C(=O)Nc2ccccc2)CN1c1cc(-c2ccc3c(N)n[nH]c3c2)nc(N)n1 [GSK2286062] | 4 | 0 | 6 | 2 | 14 | 3 | 7 | 19 | 2 | 24 | 0 | 17 | 0 | 26 | 0 | 0 | 0 | 0 | 0 | 1
Cc1cccc(Nc2nc(N[C@H]3CCNC3)ncc2C(N)=O)c1.Cl [GSK2197149] | 0 | 0 | 2 | 0 | 22 | 31 | 31 | 0 | 23 | 4 | 30 | 23 | 5 | 42 | 12 | 0 | 0 | 30 | 35 | 30
COCCOCCOc1cc2ncc3c4ccc(C#N)cc4[nH]c3c2cc1OC | 0 | 0 | 0 | 44 | 0 | 0 | 79 | 2 | 46 | 8 | 90 | 0 | 61 | 81 | 58 | 47 | 89 | 83 | 13 | 45
Cc1ccc(C)c(NC(=O)NC2CCN(c3ccnc(Nc4ccc(F)cc4)n3)C2)c1 (centres unmarked) [GSK1379720] | 8 | 0 | 0 | 22 | 13 | 0 | 3 | 0 | 0 | 0 | 0 | 6 | 8 | 1 | 2 | 0 | 0 | 0 | 0 | 0
